# HCMV inh: blocks human cytomegalovirus replication. HFF cells, HCMV-luciferase reporter, 72 h; stronger effect = lower value. activity change, negative = inhibition, % at 57.5 µM. actives 4.5% (n = 410,000); in the data active = activity change below about -60%; inconclusive = no clear call, values can overlap the other calls; inactive = above about -39%; also: % is scaled to controls: 0 for no effect and ±100 for the full control effect
#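 Luciferase read-out from HCMV-luciferase-infected HFFs (MOI 1 PFU/cell) 72 h post infection at 37C; compounds added after 16 h cell attachment; activity normalized between buffer-only basal and Salinomycin (10uM) inhibitor controls.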
# Pf growth 48h: P. falciparum growth inhibition at 48 hours (one generation) | P. falciparum luciferase growth in erythrocytes, 48 h | Potency, µM (highest dose often 28.7 µM), for the others: at the highest dose activity change, negative = inhibition, most hits filed as inhibitors | actives 5.9% (n = 310,000) | AID 504832; also: potency is read from the fitted curve at half-maximal effect; % is scaled to controls: 0 for no effect and ±100 for the full control effect
#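 Luciferase-expressing P. falciparum in infected erythrocytes (2% hematocrit, 0.1% parasitemia final) in RPMI 1640/0.5% Albumax were exposed to compound for 48 hours at 37 C, 5% CO2; growth read as luminescence.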
# SARS PLP yeast: SARS-CoV PLP inhibition in yeast. S. cerevisiae expressing SARS-CoV PLpro, growth rescue. Potency, µM (highest dose often 32.9 µM), without a hit: top-dose activity, positive = growth rescue, usual class: activators. actives 0.19% (n = 330,000); calls by dose curve; also: potency is read from the fitted curve at half-maximal effect; 0% is about no effect; nearly all actives have a fitted effect of over 55% in size
# Sm TGR block: blocks Schistosoma mansoni thioredoxin glutathione reductase. purified TGR, DTNB reduction, TNB absorbance 405 nm. Potency, µM (doses to about 114 µM), without a hit: top-dose activity change, negative = inhibition, most hits filed as inhibitors. actives 3% (n = 360,000). AID 485364; also: potency is read from the fitted curve at half-maximal effect; % is scaled to controls: 0 for no effect and ±100 for the full control effect; nearly all actives have a fitted effect of over 60% in size
#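 First, TGR (20 nM dispensed) and NADPH were mixed with compound. Second, a 15 min room-temperature incubation followed. Third, further NADPH and then DTNB were added to start the reaction. Finally, TNB absorbance was monitored kinetically.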
# HCV inh: blocks hepatitis C virus; Potency, µM (top dose mostly 41.8 µM), inactives show at the highest dose activity change, negative = inhibition, most hits filed as inhibitors; actives 3.4% (n = 340,000); AID 651820; Huh7.5.1 HCVcc-Cre infection, luciferase reporter, 44 h; also: potency is read from the fitted curve at half-maximal effect; % is scaled to controls: 0 for no effect and ±100 for the full control effect
#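 After 44 h co-culture of compound, cells and HCVcc-Cre (~0.5 moi), substrate is added for 15 min at room temperature and luciferase measured over 15 sec. Cells were seeded at 1,000/well and pre-cultured 4 h.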
# Pf growth 96h: P. falciparum growth inhibition at 96 hour, primary screen for plastid delayed-death inhibitors | actives 6.9% (n = 320,000) | AID 504834 | P. falciparum luciferase reporter growth, 96 h | Potency, µM (series often up to 28.7 µM), for the others: top-dose activity change, negative = inhibition, most hits filed as inhibitors; also: potency is read from the fitted curve at half-maximal effect; % is scaled to controls: 0 for no effect and ±100 for the full control effect
#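 Compounds incubated with erythrocytes infected by luciferase-expressing P. falciparum (2% hematocrit, 0.05% parasitemia final) for 96 hours, 37 C in 5% CO2. Growth inhibition scored as decreased luciferase luminescence.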
# * marks the source's active call; other numbers are inactive results; u = inconclusive; x = no result given; [ ] = remark or other dose. Shown are actives, neighbours in structure and some others; about 15% of the full set was active somewhere. Unless noted, calls follow the shape of the dose curve; as a rule, active = well fitted curve in the direction sought with a large enough effect; inconclusive = small, poorly fitted or top-dose-only effect, or another doubt; inactive = no such curve, though single readings can be large; an effect the other way counts as inactive or inconclusive.
SMILES,HCMV inh,Pf growth 48h,SARS PLP yeast,Sm TGR block,HCV inh,Pf growth 96h
Cc1nc(-c2ccc(S(=O)(=O)N(Cc3ccccc3)C(C)C)cc2)co1,-11.9,x,x,2.3%,x,x
Cc1ccc(C(=O)N2N=C(c3ccc(Br)cc3)CC2c2ccccc2O)cc1 (configuration not stated),-62.1*,u,0.7%,-5.0%,u,10.4µM*
Cc1ccc(CNCCc2ccccc2F)cc1,u,9.5%,11.7%,0.4%,-0.3%,57.8%
Cc1ccc(C2=NN3C(=O)c4ccccc4C3C2)cc1 (configuration not stated),54.7,u,-0.1%,9.2%,-11.7%,8.28µM*
Clc1cccc(Cl)c1Cn1cnc2c(NCc3ccco3)ncnc21,-16.4,-9.4%,16.6%,3.5%,-1.8%,x
CSc1nc2nccc(-c3ccc(Cl)cc3)n2n1,-25.0,-3.4%,x,-7.3%,7.1%,2.9%
CN(C)Cc1csc(Nc2ccc(C(F)(F)F)cn2)n1,45.2,x,x,x,x,x
Cc1ccc2nc(NC(=O)C3CCN(S(=O)(=O)c4cc([N+](=O)[O-])ccc4Cl)CC3)sc2c1,-9.6,-0.6%,5.3%,-11.6%,6.31µM*,u
CC1=NN=C(c2ccc(N)cc2)c2cc3c(cc2C1)OCO3,-34.5,11.7µM*,x,-20.2%,-25.7%,u
COc1ccc(C2C3=C(Nc4ncnn42)c2ccccc2CCC3)cc1 (configuration not stated),68.1,u,-3.9%,-10.3%,12.3%,-8.1%
Cc1ccccc1NS(=O)(=O)c1cccc2nsnc12,-4.2,-5.3%,-1.4%,2.6%,24.5%,u
CCn1cc(C(=O)NCCCN(C)c2ccccc2)c(=O)c2cc(S(=O)(=O)N(C)C)ccc21,-9.0,u,6.0%,-19.6%,16.5%,14.7µM*
CCN(CC)S(=O)(=O)c1ccc(N2CCCC2)c(NC(=O)Cc2c(F)cccc2Cl)c1,-12.1,0.8%,-1.0%,0.0%,-13.0%,-25.2%
COc1ccc(N2CCN(CC(O)COc3ccccc3C(C)(C)C)CC2)cc1 (configuration not stated),-4.9,x,x,0.8%,x,x
CCc1ccc(-c2[nH]nc3nc(-c4cc(OC)ccc4OC)cc(C(=O)O)c23)cc1,9.6,x,x,1.5%,x,x
COc1cccc(CN2CCC(n3nccc3NC(=O)CCOc3ccccc3)CC2)c1,-24.7,u,-0.8%,-2.9%,-10.2%,3.29µM*
Cc1ccc(S(=O)(=O)NC(C)C(=O)OCC(=O)N(C)c2ccccc2)cc1 (configuration not stated),-7.1,-8.9%,0.2%,-9.3%,4.4%,-26.2%
N#CCCn1cc(C=C(C#N)C#N)c(-c2ccc(-c3ccccc3)cc2)n1,19.3,25.7%,-24.1%,5.01µM*,16.1%,-29.7%
O=C(NCc1nc2ccccc2[nH]1)c1cccs1,13.9,37.0%,7.2%,4.1%,13.5%,24.8%
O=C(N/N=C/c1cc([N+](=O)[O-])ccc1N1CCNCC1)c1ccc([N+](=O)[O-])cc1,6.2,u,5.2%,-14.5%,u,4.15µM*
CCc1cc(C(=O)OC)c(NC(=O)c2ccoc2C)s1,-21.4,u,-0.1%,2.6%,10µM*,u
Cc1ccc2c(c1)c1c(n2CC(O)CNC(CO)(CO)CO)CCCC1 (configuration not stated),x,x,5.0%,-11.3%,u,18.7%
O=c1[nH]c(C2CCN(S(=O)(=O)c3ccc(C(F)(F)F)cc3)CC2)nc2c1nnn2Cc1cccc(F)c1,-32.3,u,5.7%,8.1%,4.2%,u
NNc1nc(Nc2ccccc2)nc(Nc2ccccc2)n1,30.9,8.28µM*,-4.1%,-6.4%,-14.7%,348.6%
COc1ccc(S(=O)(=O)Nc2cc(C(=O)NC(C)C)ccc2N2CCOCC2)cc1,7.1,-15.0%,7.1%,-12.4%,-5.1%,x
SMILES,HCMV inh,Pf growth 48h,SARS PLP yeast,Sm TGR block,HCV inh,Pf growth 96h
Cc1noc(C)c1S(=O)(=O)N(CC(=O)NCc1ccccc1Cl)c1ccc(C(C)C)cc1,-62.0*,x,x,0.4%,x,x
CC(C)c1ccc(NC(=O)C2Cc3c(-c4ccccc4Oc4ccccc4)ccnc3O2)cc1 (configuration not stated),-60.8*,x,x,x,x,x
O=S(=O)(NCc1cccnc1)c1ccc(Br)c2ccccc12,-62.8*,6.5%,4.4%,-4.6%,-24.3%,0.0%
COc1ccc(N(CC(=O)NCc2ccc(C)cc2)S(=O)(=O)c2c(C)noc2C)cc1,u,u,0.5%,0.7%,15.8%,2.33µM*
CC(=O)Nc1nc(-c2ccc3c(c2)CCN3C(=O)C2CC2)c(C)s1,-97.9*,-7.2%,-2.0%,-6.9%,-28.6%,-1.8%
Cc1ccc(N(CCC#N)C(=O)COC(=O)c2ccccc2SCC(=O)N2CCCC2)cc1,u,u,x,2.6%,u,u
CCOc1ccc(CCN2C(=O)C(=O)N([C@@H](Cc3ccccc3)CN3CCC[C@H]3CN3C(=O)C(=O)NC[C@@H]3Cc3ccccc3)C[C@@H]2Cc2ccccc2)cc1,-65.2*,x,x,x,x,x
CCOc1ccccc1N1CCN(Cc2cccc(OC)c2O)CC1,-13.9,3.29µM*,-7.1%,-10.7%,u,x
COc1ccc2cc(-c3[nH]ncc3CN3CCCC3c3nonc3C)ccc2c1 (configuration not stated),0.0,-22.2%,-0.7%,-29.5%[57.1 µM],u,4.65µM*
COCCCN1CC(=O)N2C(c3ccccc3)c3[nH]c4ccccc4c3C[C@H]2C1=O (some centres not stated),145.6,x,2.3%,-5.7%,30.3%,u
Cc1cccc(N/C(N)=N/c2nc(C)cc(C)n2)c1,29.3,-28.0%,8.8%,1.8%,u,-12.7%
OC1(c2ccc(Cl)cc2)CCN(Cc2cn[nH]c2-c2ccc(F)cc2)CC1,-77.7*,13.1µM*,-0.4%,-0.3%,8.91µM*,u
